Screening results: PubChem, several laboratories
Most compounds without a hit are left out; they make up all but 1.8% or so of the library.
UBC13 polyUb – blocks human UBC13 polyubiquitin chain formation | AID 485273 | P61088 | 330,000 compounds, 0.47% hits | TR-FRET | inhibition, % at 20 µM; in the data active means inhibition above about 45%, passing the limit was not always enough
UHRF1 binding – UHRF1 methyl-DNA binding inhibition | Q96T88 | UHRF1 binding to methylated oligo, TR-FRET | inhibition, % at 4.4 µM | 370,000 compounds, 0.75% hits | AID 687016; in the data active means inhibition above about 21%;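 further: UHRF1 SRA domain binding a hemimethylated CpG hairpin DNA probe; 0% = median of test compound wells and 100% = reference inhibitor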
Target sequence (Q96T88 whole entry, looked up, the tested form may be a part): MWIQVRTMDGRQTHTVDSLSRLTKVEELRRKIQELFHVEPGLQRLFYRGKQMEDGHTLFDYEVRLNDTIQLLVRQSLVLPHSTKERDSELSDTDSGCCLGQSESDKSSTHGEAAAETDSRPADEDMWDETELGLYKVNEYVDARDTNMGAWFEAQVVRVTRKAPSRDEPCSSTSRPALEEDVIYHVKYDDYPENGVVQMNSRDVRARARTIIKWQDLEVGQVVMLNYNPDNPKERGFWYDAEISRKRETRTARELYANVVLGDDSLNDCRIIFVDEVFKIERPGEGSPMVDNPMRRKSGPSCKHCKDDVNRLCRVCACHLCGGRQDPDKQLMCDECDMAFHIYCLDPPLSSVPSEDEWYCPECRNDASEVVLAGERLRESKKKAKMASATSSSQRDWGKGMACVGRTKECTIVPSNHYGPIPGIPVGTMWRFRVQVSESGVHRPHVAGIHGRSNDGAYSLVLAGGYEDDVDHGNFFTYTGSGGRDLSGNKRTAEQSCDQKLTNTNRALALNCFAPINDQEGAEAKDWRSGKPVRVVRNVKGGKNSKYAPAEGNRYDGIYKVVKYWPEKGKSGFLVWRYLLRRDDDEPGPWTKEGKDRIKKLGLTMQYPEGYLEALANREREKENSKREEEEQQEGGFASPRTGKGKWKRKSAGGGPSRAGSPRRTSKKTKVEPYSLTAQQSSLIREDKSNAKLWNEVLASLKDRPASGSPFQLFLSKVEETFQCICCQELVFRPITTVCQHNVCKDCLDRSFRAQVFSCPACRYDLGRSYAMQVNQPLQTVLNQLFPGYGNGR
MBD2 DNA inh – inhibitors of human MBD2 binding to methylated oligonucleotide | inhibition, % at 4.4 µM | TR-FRET | AID 686964 | 370,000 compounds, 0.31% hits | Q9UBB5; in the data active means inhibition above about 13%
Neddyl block – blocks human cullin neddylation. 360,000 compounds, 0.58% hits. calls only at 25 µM. P61081+Q13564. TR-FRET cullin neddylation, biochemical. AID 651699; in the data active means inhibition above about 36%
Neddyl conf – confirmation of human cullin neddylation inhibitors; shares compounds with Neddyl block; TR-FRET cullin neddylation biochemical assay; calls only at 25 µM; 1,800 compounds, 13% hits; in the data active means inhibition above about 40%;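 further: neddylation substrate is the cullin 1 ring ligase complex with SKP2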
Active calls of the source: *; i = inactive; nt = not tested or not shown; + = active, no number.

SMILES	UBC13 polyUb	UHRF1 binding	MBD2 DNA inh	Neddyl block	Neddyl conf
CCOc1ccccc1NC(=O)CN(c1cc(C)cc(C)c1)S(=O)(=O)c1c(C)noc1C	-0.9	27.1*	-0.1	i	nt
COc1ccccc1/C=c1\sc2nc(-c3ccco3)nn2c1=O	-19.0	nt	nt	i	nt
O=c1cc(-c2ccco2)oc2ccccc12	nt	-13.1	-0.1	+	+
COc1cccc([C@@H]2CC=C(C(=O)O)[C@H](c3ccc(F)cc3)N2S(=O)(=O)c2ccc(C)cc2)c1	-16.2	1.4	-5.7	+	i
Cc1ccc(S(=O)(=O)N(C)C[C@H]2Oc3cc(C#CC4CCCC4)ccc3S(=O)(=O)N([C@H](C)CO)C[C@H]2C)cc1	nt	21.5*	5.5	i	nt
CCn1nc(NC(=O)c2cccnc2)c2cc3ccccc3nc21	-9.5	-5.2	-1.5	+	i
CCN(CC)CCCNc1nc(C)cc(COC)c1C#N	19.6	1.0	1.7	+	i
Cc1cccc(-n2ncc3c(NCCCO)ncnc32)c1	18.6	-1.4	0.3	+	i
Cc1ccc(C(O)c2ncc(-c3cccc4ccccc34)[nH]2)cc1F (centres undefined)	nt	-0.5	3.1	+	i
O=C(Nc1cccc2nsnc12)c1cccs1	26.5	-4.1	-1.8	nt	i
Cc1ccc(-c2nnc(-c3cccnc3)o2)cc1	-2.0	-0.7	1.1	i	nt
c1ccc(C[C@H]2CN=C(Nc3ccccc3)N2CC2CCCCC2)cc1	16.7	2.7	-0.6	i	nt
O=C(CNS(=O)(=O)c1ccc(Br)s1)NCc1ccccc1	-0.2	-1.1	-0.8	i	nt
COc1ccc(-c2oc3ccc(N4CCOCC4)cc3c2C#Cc2ccc(N)cc2)cc1	4.8	0.6	1.1	nt	nt
CCCCCCSC1=C(C#N)C(c2ccc(C)o2)CC(=O)N1 (centres undefined)	0.7	-1.1	3.1	i	nt
O=S1(=O)CCOCCCN1Cc1ccccc1F	-4.2	41.4*	-3.3	i	nt
C=CCn1c2ccccc2c(=O)c2cc(C#Cc3cc(OC)cc(OC)c3)ccc21	-7.2	-3.0	-3.2	i	nt
CCOC(=O)CCNC(=O)Nc1ccc2nc(C)n(Cc3ccc(Cl)cc3)c(=O)c2c1	-3.6	-1.7	0.5	i	nt
O=C(Nc1nnc(C2CC2)s1)c1cc(S(=O)(=O)N2CCCCC2)ccc1N1CCOCC1	1.0	0.0	-0.3	i	nt
CC(C)(Oc1ccc(Cl)cc1)C(=O)O	4.9	-2.1	-2.1	i	nt
COc1ccc(-c2cc(C(=O)NNC(=O)c3csc(N4CCOCC4)n3)c3ccccc3n2)cc1	3.0	-3.2	-5.5	+	i
CCN(C[C@H]1N[C@@](CC)(C(=O)OC)[C@H]2C(=O)N(C)C(=O)[C@@H]12)C(=O)Nc1ccc(C(F)(F)F)cc1	-9.5	3.7	3.2	i	nt
COC1=Nc2ccccc2N2CCN=C12	nt	1.0	2.9	nt	nt
Cc1c(N2C(=O)/C(=C\c3ccccc3O)SC2=S)c(=O)n(-c2ccccc2)n1C	-13.6	-3.6	-4.0	i	nt
COc1ccc(CNC2CCC23CCC(C)CC3)cc1 (centres undefined)	nt	1.7	2.1	nt	nt
SMILES	UBC13 polyUb	UHRF1 binding	MBD2 DNA inh	Neddyl block	Neddyl conf
Cc1nnc(N2CCC(C(=O)NC3CCC(C)CC3)CC2)c2nn(-c3ccc(Cl)cc3)c(C)c12 (centres undefined)	2.3	nt	nt	+	i
CC1(C)Oc2ccc3ccc(=O)oc3c2C[C@H]1O[C@@H]1O[C@H](CO)[C@@H](O)[C@H](O)[C@H]1O	7.3	0.2	-1.2	nt	nt
Cc1c(Nc2nc3ccccc3nc2N2CCN(c3ccccc3)CC2)c(=O)n(-c2ccccc2)n1C	-20.1	1.7	-6.1	i	nt
CCOC(=O)C1CCN(c2cc3c(cc2NC(=O)c2ccccc2OCC)n(C)c(=O)n3C)CC1	13.4	-0.8	2.8	+	i
COc1cc(NC(=O)COc2ccccc2C)ccc1NC(=O)c1ccco1	-1.5	0.8	-2.3	+	nt
CC1(C)CC2(CCO1)C(Nc1ccccc1)=NC(=S)N2CC(N)=O (centres undefined)	-6.3	-1.9	-0.9	+	i
C[C@@H]1CCC2[C@](C)(CO)[C@@H](O)CC[C@]2(C)[C@@]12CC[C@@](CO)(CC(=O)O)O2 (some centres undefined)	2.2	3.3	0.8	i	nt
CCOC(=O)c1[nH]c2ccc(OC)cc2c1NC(=O)c1nonc1C	1.6	0.9	-5.6	i	nt
Cn1nc(C(F)(F)F)c(-c2cccc(C(F)(F)F)c2)c1NC(=O)c1ccco1	8.6	-1.6	-4.6	+	i
O=C1NC[C@H](CCCCN2C[C@H](Cc3ccc(O)cc3)N(CCc3ccccc3)C(=O)C2=O)N(Cc2ccccc2)C1=O	nt	-2.3	4.5	i	nt
Cc1ccc(NC2=CC(=O)CC(c3ccc(Cl)cc3)C2)cc1 (centres undefined)	3.9	-0.9	2.9	i	nt
COc1ccc(-c2ccc3c(N)c(C(=O)c4ccc(OC)c(OC)c4)sc3n2)cc1	-2.8	-2.5	-2.1	i	nt
CCCc1cc(=O)[nH]c2nnc(SCC(=O)Nc3ccc(NC(C)=O)cc3)n12	-6.4	2.4	3.9	i	nt
Cc1cc(F)ccc1S(=O)(=O)Nc1ccccc1C(=O)NCc1cccnc1	-6.7	-2.3	5.5	+	i
O=C(CN1C(=O)COc2ccccc21)NCCCN1CCCC1	7.5	0.9	-0.2	i	nt
OC(c1ccc(Cl)cc1)c1ncc(-c2ccc(Oc3ccccc3)cc2)[nH]1 (centres undefined)	nt	-3.1	-1.2	i	nt
COc1ccccc1/C=N/Nc1cc(C)nc2ccc(C)cc12	-6.0	1.3	0.6	+	i
Cc1ccc(NS(=O)(=O)c2cc(NC(=O)c3ccc4c(c3)NC(=O)CS4)ccc2Cl)c(C)c1	-1.0	-3.0	-0.1	+	i
COC(=O)[C@]12C[C@H](CC(=O)N3CCSCC3)C(=O)N(Cc3ccc(Cl)cc3Cl)C1=C[C@H](COCc1ccccc1)O[C@@H]2C	nt	1.5	-1.6	nt	nt
CC(Oc1ccccc1F)c1ccnc2nc(/N=C/N(C)C)nn12 (centres undefined)	-3.0	-0.2	0.9	+	i
CN(C)c1cccc(C(=O)OCC(=O)Nc2ccccc2-c2ccccc2)c1	16.3	2.3	-3.0	+	i
O=C(Nc1cc(S(=O)(=O)N2CCCCC2)ccc1O)c1ccccc1NS(=O)(=O)c1ccc(F)c(F)c1	-17.2	1.1	2.6	+	i
CCCCCCCCC[n+]1cccc2c3ccccc3ccc21	27.7	nt	nt	nt	nt
COc1ccc2nc(N3CCCCC3)c(/C=C3\SC(=S)NC3=O)cc2c1	-33.7	-2.2	-1.3	i	nt
CC(C)(C)NC(=O)COC(=O)c1snc(C(=O)NC2CCCCC2)c1N	0.4	-1.1	0.1	i	nt
SMILES	UBC13 polyUb	UHRF1 binding	MBD2 DNA inh	Neddyl block	Neddyl conf
Cc1ccc(S(=O)(=O)NC2=NCN(CCOC(=O)c3ccc([N+](=O)[O-])cc3)CN2)cc1	0.8	60.2*	2.5	i	nt
C[C@H](CO)N1C[C@H](C)[C@@H](CN(C)C(=O)c2cnccn2)Oc2cc(C#CCC3CCCC3)ccc2S1(=O)=O	nt	22.5*	8.8	i	nt
CCOc1ccc(NC(=O)Cn2cc(C(C)=O)c3ccccc32)cc1	2.4	0.1	1.7	i	nt
O=C(Nc1ccc2nc(-c3cccnc3)[nH]c2c1)C1CCCCC1	4.6	-1.6	0.6	+	i
O=C(NCc1ccco1)c1cnn2c(C(F)(F)F)cc(-c3ccccc3)nc12	2.0	-0.6	-3.6	+	i
COc1ccc(Nc2nc(C)nc3sc4c(c23)CCC4)cc1O	-3.8	-0.6	0.1	i	nt
